We go through six molecules from ChEMBL document CHEMBL1961873, “Compounds: GSK PKIS; Assays: Nanosyn kinase panel” (2012).

Test [1] has as its target Calcium/calmodulin-dependent protein kinase type II subunit alpha (Homo sapiens) (UniProt Q9UQM7). Conditions: at 1 µM.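 Note: reported value is a mean percent inhibition of CAMK2A.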
Test [2] has as its target Calcium/calmodulin-dependent protein kinase type II subunit delta (Homo sapiens) (UniProt Q13557). The following applies: at 0.1 µM.
For test [3] the target is unchanged. Conditions: at 1 µM.
Test [4] addresses T1, Calcium/calmodulin-dependent protein kinase type IV (Homo sapiens) (UniProt Q16566).
T1 sequence (whole entry): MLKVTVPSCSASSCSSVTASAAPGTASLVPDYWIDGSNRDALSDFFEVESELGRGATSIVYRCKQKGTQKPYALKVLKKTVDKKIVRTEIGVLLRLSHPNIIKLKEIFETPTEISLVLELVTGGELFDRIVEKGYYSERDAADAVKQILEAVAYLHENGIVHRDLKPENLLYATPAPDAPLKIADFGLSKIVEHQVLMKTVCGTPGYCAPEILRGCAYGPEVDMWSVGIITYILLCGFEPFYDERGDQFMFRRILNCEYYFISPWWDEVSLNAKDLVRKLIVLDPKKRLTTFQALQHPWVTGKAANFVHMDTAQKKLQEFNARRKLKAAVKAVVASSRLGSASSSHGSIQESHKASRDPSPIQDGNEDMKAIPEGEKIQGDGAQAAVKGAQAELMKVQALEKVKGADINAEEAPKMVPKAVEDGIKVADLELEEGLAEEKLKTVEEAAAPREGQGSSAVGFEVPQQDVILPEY
The following applies: at 0.1 µM.

Test [5] addresses T1, Calcium/calmodulin-dependent protein kinase type IV (Homo sapiens). Conditions: at 1 µM.
Test [6] has as its target T2, Serine/threonine-protein kinase Chk1 (Homo sapiens) (UniProt O14757).
T2 sequence (whole entry): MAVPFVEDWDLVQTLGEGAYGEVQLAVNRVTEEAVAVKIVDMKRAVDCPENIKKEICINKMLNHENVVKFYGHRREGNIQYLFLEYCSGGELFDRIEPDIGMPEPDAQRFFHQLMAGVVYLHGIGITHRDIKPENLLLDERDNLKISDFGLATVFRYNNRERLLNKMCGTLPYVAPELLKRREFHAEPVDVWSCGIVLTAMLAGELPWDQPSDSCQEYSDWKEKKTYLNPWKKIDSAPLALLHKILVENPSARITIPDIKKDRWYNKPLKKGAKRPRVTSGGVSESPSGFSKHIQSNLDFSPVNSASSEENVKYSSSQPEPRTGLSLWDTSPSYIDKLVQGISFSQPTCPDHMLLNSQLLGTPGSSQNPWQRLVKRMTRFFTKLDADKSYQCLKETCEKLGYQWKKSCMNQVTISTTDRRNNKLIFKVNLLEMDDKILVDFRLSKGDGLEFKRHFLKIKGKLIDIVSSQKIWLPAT
Conditions: at 0.1 µM.

In test [7] the target is T2, Serine/threonine-protein kinase Chk1 (Homo sapiens). Conditions: at 1 µM.
Test [8] addresses Serine/threonine-protein kinase Chk2 (Homo sapiens) (UniProt O96017). Conditions: at 0.1 µM.
The target is the same in test [9]. Conditions: at 1 µM.
Test [10] concerns the target Death-associated protein kinase 1 (Homo sapiens) (UniProt P53355). The following applies: at 0.1 µM.
The target is the same in test [11]. Conditions: at 1 µM.
The target in test [12] is T3, Serine/threonine-protein kinase DCLK2 (Homo sapiens) (UniProt Q8N568).
T3 sequence (whole entry): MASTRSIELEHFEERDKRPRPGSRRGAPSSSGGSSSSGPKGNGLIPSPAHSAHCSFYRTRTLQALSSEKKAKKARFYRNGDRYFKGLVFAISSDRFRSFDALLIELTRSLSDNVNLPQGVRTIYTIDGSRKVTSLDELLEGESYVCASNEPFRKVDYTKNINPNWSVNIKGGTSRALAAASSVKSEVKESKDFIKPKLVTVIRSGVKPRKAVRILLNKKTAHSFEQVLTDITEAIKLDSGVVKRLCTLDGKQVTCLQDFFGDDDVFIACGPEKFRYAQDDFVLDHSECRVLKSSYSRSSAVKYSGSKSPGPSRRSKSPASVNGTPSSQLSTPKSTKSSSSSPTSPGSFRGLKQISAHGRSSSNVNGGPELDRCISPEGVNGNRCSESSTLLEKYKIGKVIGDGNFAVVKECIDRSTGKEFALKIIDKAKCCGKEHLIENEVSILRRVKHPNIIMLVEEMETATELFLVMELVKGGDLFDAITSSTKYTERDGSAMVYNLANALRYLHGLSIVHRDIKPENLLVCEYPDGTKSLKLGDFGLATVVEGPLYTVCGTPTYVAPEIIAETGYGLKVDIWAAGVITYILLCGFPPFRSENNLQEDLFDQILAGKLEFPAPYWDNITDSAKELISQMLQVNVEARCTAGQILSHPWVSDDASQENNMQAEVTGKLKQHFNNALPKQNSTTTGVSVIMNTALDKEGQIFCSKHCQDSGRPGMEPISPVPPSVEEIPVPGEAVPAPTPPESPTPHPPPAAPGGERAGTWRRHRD
Conditions: at 0.1 µM.

In test [13] the target is T3, Serine/threonine-protein kinase DCLK2 (Homo sapiens). Conditions: at 1 µM.
Test [14] deals with MAP kinase-activated protein kinase 2 (Homo sapiens) (UniProt P49137). Conditions: at 0.1 µM.
Sequence of MAP kinase-activated protein kinase 2 (Homo sapiens) (P49137 whole entry, looked up): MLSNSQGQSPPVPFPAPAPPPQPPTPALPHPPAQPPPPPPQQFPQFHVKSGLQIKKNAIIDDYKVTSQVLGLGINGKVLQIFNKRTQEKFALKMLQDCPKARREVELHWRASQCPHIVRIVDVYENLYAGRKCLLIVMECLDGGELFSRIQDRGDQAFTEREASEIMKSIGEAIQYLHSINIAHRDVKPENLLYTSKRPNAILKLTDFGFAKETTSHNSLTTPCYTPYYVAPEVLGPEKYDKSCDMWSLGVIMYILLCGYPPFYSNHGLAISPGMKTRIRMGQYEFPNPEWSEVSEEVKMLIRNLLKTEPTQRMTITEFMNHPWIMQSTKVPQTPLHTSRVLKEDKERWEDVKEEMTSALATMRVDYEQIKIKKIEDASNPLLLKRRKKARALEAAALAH
Test [15] shares this target. The following applies: at 1 µM.
The target of test [16] is MAP kinase-activated protein kinase 3 (Homo sapiens) (UniProt Q16644). Conditions: at 0.1 µM.
Sequence of MAP kinase-activated protein kinase 3 (Homo sapiens) (Q16644 whole entry, looked up): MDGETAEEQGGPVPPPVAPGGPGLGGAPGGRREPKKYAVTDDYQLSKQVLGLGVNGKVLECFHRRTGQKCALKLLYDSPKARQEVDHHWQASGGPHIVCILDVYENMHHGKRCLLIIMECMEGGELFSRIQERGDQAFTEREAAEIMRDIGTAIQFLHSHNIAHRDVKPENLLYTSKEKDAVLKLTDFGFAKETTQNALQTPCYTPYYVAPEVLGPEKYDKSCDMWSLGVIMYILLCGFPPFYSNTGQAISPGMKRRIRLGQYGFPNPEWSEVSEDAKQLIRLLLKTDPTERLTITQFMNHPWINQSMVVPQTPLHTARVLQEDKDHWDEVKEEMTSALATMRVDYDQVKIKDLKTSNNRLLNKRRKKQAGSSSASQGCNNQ
Test [17] shares this target. The following applies: at 1 µM.
Test [18] deals with Serine/threonine-protein kinase MARK1 (Homo sapiens) (UniProt Q9P0L2). Conditions: at 0.1 µM.
Sequence of Serine/threonine-protein kinase MARK1 (Homo sapiens) (Q9P0L2 whole entry, looked up): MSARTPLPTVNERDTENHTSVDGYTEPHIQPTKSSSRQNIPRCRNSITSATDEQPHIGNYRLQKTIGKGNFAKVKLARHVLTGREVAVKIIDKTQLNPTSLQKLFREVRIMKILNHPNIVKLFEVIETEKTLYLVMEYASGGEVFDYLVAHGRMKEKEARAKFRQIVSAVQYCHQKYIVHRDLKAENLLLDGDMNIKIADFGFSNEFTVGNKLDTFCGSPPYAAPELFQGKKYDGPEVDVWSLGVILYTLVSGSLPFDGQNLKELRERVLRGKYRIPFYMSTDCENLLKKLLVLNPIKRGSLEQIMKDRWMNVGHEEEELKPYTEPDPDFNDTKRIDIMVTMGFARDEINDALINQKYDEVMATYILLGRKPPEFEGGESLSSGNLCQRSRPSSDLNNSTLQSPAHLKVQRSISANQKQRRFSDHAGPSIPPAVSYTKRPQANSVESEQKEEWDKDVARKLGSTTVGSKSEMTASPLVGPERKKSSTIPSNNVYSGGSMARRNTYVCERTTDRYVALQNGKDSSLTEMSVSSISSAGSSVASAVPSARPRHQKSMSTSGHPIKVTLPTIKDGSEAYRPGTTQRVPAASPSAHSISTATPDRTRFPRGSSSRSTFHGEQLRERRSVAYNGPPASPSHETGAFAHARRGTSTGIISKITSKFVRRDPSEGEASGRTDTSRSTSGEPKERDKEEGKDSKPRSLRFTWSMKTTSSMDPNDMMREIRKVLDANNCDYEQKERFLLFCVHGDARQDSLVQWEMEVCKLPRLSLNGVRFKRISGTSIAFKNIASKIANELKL
The target is the same in test [19]. Conditions: at 1 µM.
Test [20] concerns the target MAP/microtubule affinity-regulating kinase 3 (Homo sapiens) (UniProt P27448). Conditions: at 0.1 µM.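 Note: mean percent inhibition of MARK3 kinase activity, measured within the GSK PKIS screening panel.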

Sequence of Serine/threonine-protein kinase Chk2 (Homo sapiens) (O96017 whole entry): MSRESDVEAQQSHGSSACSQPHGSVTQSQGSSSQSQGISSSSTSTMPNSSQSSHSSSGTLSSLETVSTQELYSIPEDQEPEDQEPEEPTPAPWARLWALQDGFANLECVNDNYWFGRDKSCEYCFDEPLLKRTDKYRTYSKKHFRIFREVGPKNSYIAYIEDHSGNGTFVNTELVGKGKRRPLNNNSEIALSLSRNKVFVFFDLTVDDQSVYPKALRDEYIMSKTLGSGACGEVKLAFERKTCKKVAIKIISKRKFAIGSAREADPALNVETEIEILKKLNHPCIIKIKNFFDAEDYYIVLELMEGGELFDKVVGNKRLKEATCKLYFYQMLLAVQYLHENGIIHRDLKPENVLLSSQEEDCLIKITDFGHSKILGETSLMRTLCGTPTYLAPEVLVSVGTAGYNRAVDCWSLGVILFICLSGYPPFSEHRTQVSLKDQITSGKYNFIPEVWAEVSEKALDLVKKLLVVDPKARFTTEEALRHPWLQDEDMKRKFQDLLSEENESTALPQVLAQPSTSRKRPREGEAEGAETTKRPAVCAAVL
Sequence of Calcium/calmodulin-dependent protein kinase type II subunit alpha (Homo sapiens) (Q9UQM7 whole entry): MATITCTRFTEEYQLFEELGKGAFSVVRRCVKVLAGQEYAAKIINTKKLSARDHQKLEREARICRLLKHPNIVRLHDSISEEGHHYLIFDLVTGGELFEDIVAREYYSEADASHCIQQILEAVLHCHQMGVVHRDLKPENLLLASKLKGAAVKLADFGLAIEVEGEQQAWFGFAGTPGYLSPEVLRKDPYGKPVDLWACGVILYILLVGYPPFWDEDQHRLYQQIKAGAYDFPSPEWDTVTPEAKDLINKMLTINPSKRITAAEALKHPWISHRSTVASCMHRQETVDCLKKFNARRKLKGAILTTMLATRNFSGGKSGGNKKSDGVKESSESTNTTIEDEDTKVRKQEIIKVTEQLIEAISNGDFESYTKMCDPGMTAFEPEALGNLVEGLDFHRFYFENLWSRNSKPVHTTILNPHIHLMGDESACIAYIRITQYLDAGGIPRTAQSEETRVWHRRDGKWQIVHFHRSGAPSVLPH
Sequence of Death-associated protein kinase 1 (Homo sapiens) (P53355 whole entry, looked up): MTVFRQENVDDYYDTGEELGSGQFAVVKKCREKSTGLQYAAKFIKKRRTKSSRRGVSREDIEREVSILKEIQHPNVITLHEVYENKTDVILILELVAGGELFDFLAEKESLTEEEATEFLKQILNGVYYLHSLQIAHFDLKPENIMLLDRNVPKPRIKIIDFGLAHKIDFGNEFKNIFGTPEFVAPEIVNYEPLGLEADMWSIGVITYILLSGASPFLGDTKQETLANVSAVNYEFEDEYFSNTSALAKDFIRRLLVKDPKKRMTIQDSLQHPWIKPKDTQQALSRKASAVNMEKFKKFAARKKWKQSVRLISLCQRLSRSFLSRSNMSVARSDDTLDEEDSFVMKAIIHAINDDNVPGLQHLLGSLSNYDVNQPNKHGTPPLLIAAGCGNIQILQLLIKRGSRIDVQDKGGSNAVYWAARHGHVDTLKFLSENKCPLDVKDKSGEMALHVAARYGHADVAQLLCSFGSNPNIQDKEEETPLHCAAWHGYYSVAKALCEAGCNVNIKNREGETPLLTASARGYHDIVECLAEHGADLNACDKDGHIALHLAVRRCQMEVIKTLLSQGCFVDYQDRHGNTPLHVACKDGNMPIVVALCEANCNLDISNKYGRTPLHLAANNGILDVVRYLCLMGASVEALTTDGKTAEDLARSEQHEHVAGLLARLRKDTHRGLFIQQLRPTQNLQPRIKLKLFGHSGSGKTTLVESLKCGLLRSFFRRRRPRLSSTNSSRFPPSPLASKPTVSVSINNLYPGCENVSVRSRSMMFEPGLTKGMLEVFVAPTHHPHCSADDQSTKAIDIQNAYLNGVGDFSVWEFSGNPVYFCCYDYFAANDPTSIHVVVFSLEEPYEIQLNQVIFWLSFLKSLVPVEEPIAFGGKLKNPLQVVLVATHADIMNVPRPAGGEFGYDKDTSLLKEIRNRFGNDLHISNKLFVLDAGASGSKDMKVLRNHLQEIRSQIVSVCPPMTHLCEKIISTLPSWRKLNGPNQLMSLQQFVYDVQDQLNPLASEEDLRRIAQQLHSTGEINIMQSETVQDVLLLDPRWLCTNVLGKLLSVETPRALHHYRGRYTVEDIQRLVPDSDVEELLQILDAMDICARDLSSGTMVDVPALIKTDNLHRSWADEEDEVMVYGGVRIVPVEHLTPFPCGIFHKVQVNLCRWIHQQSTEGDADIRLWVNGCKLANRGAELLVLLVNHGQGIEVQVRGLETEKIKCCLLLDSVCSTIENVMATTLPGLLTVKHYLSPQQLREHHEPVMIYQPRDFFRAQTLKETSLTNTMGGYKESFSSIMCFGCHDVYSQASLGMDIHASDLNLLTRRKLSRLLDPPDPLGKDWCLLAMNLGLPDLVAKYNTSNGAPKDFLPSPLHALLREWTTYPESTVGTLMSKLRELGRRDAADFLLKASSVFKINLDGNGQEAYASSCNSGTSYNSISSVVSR
Sequence of MAP/microtubule affinity-regulating kinase 3 (Homo sapiens) (P27448 whole entry, looked up): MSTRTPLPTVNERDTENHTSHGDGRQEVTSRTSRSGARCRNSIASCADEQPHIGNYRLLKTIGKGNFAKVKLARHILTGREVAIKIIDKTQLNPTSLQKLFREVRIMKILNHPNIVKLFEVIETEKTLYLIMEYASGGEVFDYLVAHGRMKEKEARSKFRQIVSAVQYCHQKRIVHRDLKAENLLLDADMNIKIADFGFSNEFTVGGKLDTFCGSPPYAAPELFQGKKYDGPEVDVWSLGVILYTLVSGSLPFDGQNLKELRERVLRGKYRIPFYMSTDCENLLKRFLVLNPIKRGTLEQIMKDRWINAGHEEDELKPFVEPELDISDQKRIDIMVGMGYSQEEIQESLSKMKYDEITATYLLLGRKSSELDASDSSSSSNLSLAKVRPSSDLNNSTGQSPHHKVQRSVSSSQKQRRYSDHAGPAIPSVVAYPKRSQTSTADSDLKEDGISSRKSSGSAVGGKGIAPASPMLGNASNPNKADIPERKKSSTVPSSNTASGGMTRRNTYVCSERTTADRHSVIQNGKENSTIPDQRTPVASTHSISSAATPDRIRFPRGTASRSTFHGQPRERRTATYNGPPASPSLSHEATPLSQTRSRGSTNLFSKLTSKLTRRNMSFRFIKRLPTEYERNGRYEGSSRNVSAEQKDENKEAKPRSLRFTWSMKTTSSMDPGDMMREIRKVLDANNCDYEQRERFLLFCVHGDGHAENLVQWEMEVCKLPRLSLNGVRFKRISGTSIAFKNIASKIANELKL

In the case of `CS(=O)(=O)CCNCc1ccoc1-c1ccc2ncnc(Nc3ccc(OCc4ccccc4)cc3)c2c1`, the inhibition in [1] is 0.09%; in [2], 0.18%; in test [3], -0.44%; in test [4], -0.43%; in test [5] it was -1.35%; in test [6], 0.86%. The inhibition in [7] is -2.73%; in test [8] it was 1.56%; in test [9], 8.55%; in test [10], -0.21%; in [11], -0.75%; in test [12] it was -1.49%. In addition, the inhibition in [13] is -0.03%; in [14], -0.61%; in test [15] it was -0.91%; in test [16] it was 0.57%; in [17], 0.18%; in test [18], -0.89%. Also, the figures for the inhibition in [19] and in [20] were 1.23% and -2.66%, respectively.
For `N#Cc1ccc2c(-c3ccnc(NC4CC4)n3)c(-c3ccc(F)cc3)nn2c1`, the inhibition in [1] was -1.71%; in test [2], 0.13%; in test [3] it was -1.01%; in test [4] it was 0.17%; in [5], -2.53%; in test [6] it was -1.96%. For the same molecule, the inhibition in [7] is -0.86%; in [8], -0.32%; in test [9], 0.27%; in test [10], 1.33%; in [11], 0.06%; in test [12] it was -0.01%. The inhibition in [13] is 1.17%; in test [14], 0.5%; in test [15], -0.23%; in test [16], 32.7%; in test [17], 35.1%; in test [18], 0.42%. Besides, the inhibition in test [19] amounted to 1.08%; in test [20] it was 2.94%.
For `FC(F)(F)CNc1nccc(-c2cnn3ncccc23)n1`, the inhibition in test [1] was -1.03%; in [2], 2.87%; in test [3], 1.95%; in [4] it was -0.09%; in [5] it was -1.75%; in test [6], 0.28%. In addition, the inhibition in test [7] is 2.9%; in [8], 1.64%; in test [9], 0.78%; in test [10], 3.66%; in test [11] it was 2.17%; in [12] it was -0.54%. Further, the inhibition in [13] was 3.19%; in test [14] it was 1%; in test [15], -0.08%; in test [16], 3.47%; in [17], 3.54%; in test [18] it was 1.58%. Further, the inhibition is 4.46% in test [19] and 0.46% in test [20].
As to `CN(c1ccc(NC(=O)NCCN2CCOCC2)cc1)c1ccnc(Nc2ccc(CS(C)(=O)=O)cc2)n1`, the inhibition in test [1] is 1.11%; in test [2] it was 1.06%; in test [3], 3.97%; in test [4], -3.18%; in test [5] it was -5.39%; in test [6], 4.02%. Also, the inhibition came to 3.14% in test [7]; 2.01% in test [8]; 6.85% in [9]; 4.05% in test [10]; 4.97% in test [11]; 0.85% in test [12]. Further, the inhibition in [13] is 0.61%; in [14], 1.97%; in [15], 2.7%; in test [16] it was 2.92%; in test [17], 3.83%; in test [18], 2.9%. Also, the figures for the inhibition in test [19] and in test [20] were 7.21% and 2.81%, respectively.
For `c1ccc(-c2n[nH]cc2-c2ccnc(-c3ccc(OCCn4ccnc4)cc3)c2)nc1`, the inhibition is -1.38% in test [1]; -0.35% in [2]; 0.74% in test [3]; 0.1% in [4]; -0.86% in test [5]; -5.5% in test [6]. For the same molecule, the inhibition was -4.71% in test [7]; -3.83% in [8]; -2.77% in test [9]; -7.91% in test [10]; -8.69% in test [11]; 6.53% in test [12]. The inhibition in [13] is -6.73%; in test [14] it was -2.58%; in [15] it was -2.83%; in test [16] it was -3.24%; in test [17], 4.97%; in test [18], 1.59%. The inhibition in test [19] is 3.61%; in test [20] it was -0.18%.
Consider `CCN1CCC(C(=O)Nc2n[nH]c3nnc(-c4cccc(F)c4F)cc23)CC1`, for which the inhibition is -1.33% in test [1]; -0.8% in test [2]; -0.61% in [3]; 0.3% in [4]; -1.03% in test [5]; -2.25% in test [6]. In addition, the inhibition is 0.59% in test [7]; -0.57% in [8]; 0.65% in [9]; -0.72% in [10]; -1.64% in test [11]; -0.76% in test [12]. Besides, the inhibition in test [13] was -0.98%; in [14], -0.95%; in [15] it was -0.88%; in [16] it was -0.17%; in test [17], -1.03%; in test [18], 0.92%. The inhibition is 2.69% in test [19] and -0.37% in test [20].
